Assay [1] can be described thus: competitive ABPP of pPAFAH versus proteome hydrolases – biochemical, gel-based, FP-Rh fluorescence, complex proteome, SAR compounds, selectivity assay for pPAFAH inhibitor project, SAR follow-up (AID 588774).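 As to inhibition: 0% = DMSO-only band intensity and 100% = blank gel background.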 To be noted: MW 30 kDa, anti-targets inhibited, at 10 µM.
The subject of assay [2] is MW 30 kDa. The assay is described as above. To be noted: at 10 µM, stronger effect = higher value.

Activity calls are given as the source filed them.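 The calls were made as follows: active = target enzyme inhibited at least 50% at a set dose, and selective over every off-target enzyme by a set factor; inactive = weaker inhibition or too little selectivity.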

As a reminder, the inhibition is the drop in the measured response relative to a control, in per cent.

Consider `Cc1cc(N2CCN(C(=O)Oc3ccc(-n4cccc4)cc3)CC2)c2ccccc2n1`, for which the anti-target count in assay [1] is 0. Also, in assay [2], the inhibition was 0% (inactive).

As to `Cc1cc(N2CCN(C(=O)Oc3ccc(C4CCCC4)cc3)CC2)c2ccccc2n1`, the anti-target count in assay [1] turned out to be 0. For the same molecule, the inhibition in assay [2] was 0% (inactive).

Take `Cc1cc(N2CCN(C(=O)Oc3ccc(-c4ccc(Br)cc4)cc3)CC2)c2ccccc2n1`: the anti-target count in assay [1] amounted to 0. The inhibition in assay [2] is 0% (inactive).

In assay [1], `COc1ccc(-c2cnn(C(=O)N3CCN(c4cc(C)nc5ccccc45)CC3)n2)cc1` registered an anti-target count of 8. Further, the inhibition in assay [2] is 79% (inactive).

In the case of `Cc1cc(N2CCN(C(=O)Oc3ccc(C(F)(F)F)cc3)CC2)c2ccccc2n1`, the anti-target count in assay [1] amounted to 1. The inhibition in assay [2] is 0% (inactive).

For the molecule `Cc1cc(N2CCN(C(=O)Oc3ccc([N+](=O)[O-])cc3)CC2)c2ccccc2n1`, the anti-target count in assay [1] came to 2. Moreover, the inhibition in assay [2] was 0% (inactive).

Regarding `Cc1cc(N2CCN(C(=O)Oc3noc4cc(Cl)ccc34)CC2)c2ccccc2n1`, in assay [1], the anti-target count is 4. Besides, in assay [2], the inhibition was 0% (inactive).

As to `O=C(Oc1noc2cc(Cl)ccc12)N1CCCCC1`, in assay [1], the anti-target count was 2. In assay [2], the inhibition is 100% (inactive).

In turn, `Cc1cc(N2CCN(C(=O)n3oc4cc(Cl)ccc4c3=O)CC2)c2ccccc2n1` had an anti-target count in assay [1] of 3. For the same molecule, the inhibition in assay [2] was 39% (inactive).

In assay [1], `O=C(Oc1noc2cc(Cl)ccc12)N1CCOCC1` had an anti-target count of 3. In assay [2], the inhibition is 97% (inactive).

Consider `Cc1cc(N2CCN(C(=O)Oc3ccc(C4CCCCC4)cc3)CC2)c2ccccc2n1`, for which, in assay [1], the anti-target count is 0. For the same molecule, in assay [2], the inhibition was 0% (inactive).

`Cc1cc(N2CCN(C(=O)Oc3ccc(-c4ccccc4)cc3)CC2)c2ccccc2n1` displayed an anti-target count in assay [1] of 0. In assay [2], the inhibition is 0% (inactive).

`Cc1cc(N2CCN(C(=O)n3ncc(-c4ccc([N+](=O)[O-])cc4)n3)CC2)c2ccccc2n1` gave an anti-target count in assay [1] of 9. In assay [2], the inhibition was 91% (inactive).

These data come from PubChem BioAssay AID588774 (The Scripps Research Institute Molecular Screening Center, 2011).
